Data reported in PubChem BioAssay (NCI).
The panel holds about 83,000 compounds, 20% with a hit somewhere; the sample as a whole holds those more often.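 Growth was measured after 48 h exposure to one concentration of compound in 96-well plates. Values under 10 count as active.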 Activity calls are given as the source filed them.

Columns and labels:
Assay in all cases: NCI-60 one-dose screen, 48 h (100 = growth as untreated, 0 = no growth, -100 = all killed)
Conditions in all cases: 10 µM unless noted
[1] = system: SK-MEL-2 melanoma
[2] = system: SN12C renal
[3] = system: UO-31 renal
[4] = system: TK-10 renal
[5] = system: ACHN renal
[6] = system: CAKI-1 renal
[7] = system: A498 renal
[8] = system: CCRF-CEM leukemia
[9] = system: MOLT-4 leukemia
[10] = system: SR leukemia
[11] = system: RPMI-8226 leukemia
[12] = system: OVCAR-8 ovarian
[13] = system: OVCAR-5 ovarian
[14] = system: OVCAR-4 ovarian
[15] = system: SK-OV-3 ovarian
[16] = system: IGROV1 ovarian
[17] = system: OVCAR-3 ovarian
[18] = system: HS 578T breast
[19] = system: NCI/ADR-RES ovarian

Measured: growth

O=c1c2cccc3c(Nc4ccccn4)ccc(c32)c2nc3ccccc3n12
inactive: [1] 80.5% | [2] 71.7% | [3] 46.6% | [4] 65.8% | [5] 76.1% | [6] 51.8% | [7] 92.3% | [8] 51.8% | [9] 61.8% | [10] 10.2% | [11] 49% | [12] 75.4% | [13] 83.3% | [14] 69.1% | [15] 89.1% | [16] 56.6% | [17] 70% | [18] 111% | [19] 74.6%

O=C(NC(Cc1ccccc1)C(=O)CCl)OCc1ccccc1 (stereo unspecified)
inactive: [2] 56.7% | [3] 59.6% | [4] 84.8% | [5] 72% | [6] 48.2% | [7] 98.7% | [9] 12.2% | [13] 92.3% | [14] 62.7% | [15] 87.8% | [16] 87.7% | [17] 76% | [18] 99.5% | [19] 75.1%
active: [1] 8.62% | [8] -4.62% | [11] 9.51%

C#Cc1nc(Nc2cc(C)[nH]n2)c2ccccc2n1
inactive: [15] 21.1%
active: [1] -53.2% | [2] -31.6% | [3] -36.1% | [4] -21.3% | [5] -42.4% | [6] -70% | [7] -93.6% | [8] 2.05% | [9] -19.8% | [10] 3.84% | [11] -16.5% | [12] -19.2% | [13] -28.5% | [14] -55.2% | [16] -62.7% | [17] -71% | [18] -1.95% | [19] 9.77%

CC1(C)OCC2OC3(C(=O)O)OC(C)(C)OC3C2O1 (stereo unspecified)
inactive: [1] 105% | [2] 106% | [3] 94.2% | [4] 102% | [5] 103% | [6] 103% | [7] 93.6% | [8] 108% | [9] 97.9% | [10] 101% | [11] 117% | [13] 106% | [14] 118% | [15] 101% | [16] 106% | [17] 99.2% | [18] 102% | [19] 107%

CCc1ccccc1NC(=O)c1sc2nc3c(cc2c1N)C(=O)CCC3
active: [7] -9.7% | [10] 9.38% | [15] 6.9% | [17] -12.7% | [19] 5.24%
inactive: [1] 19.9% | [2] 45.4% | [3] 44.5% | [4] 54.7% | [5] 58.4% | [6] 29.9% | [8] 13.6% | [9] 24.4% | [11] 17.8% | [12] 24.3% | [13] 33.5% | [14] 60.9% | [16] 33.3% | [18] 22.6%

CC(=O)OCC(=O)C1CCC=CC1OC(C)=O (stereo unspecified)
inactive: [1] 88.3% | [2] 99.4% | [3] 66.4% | [4] 110% | [5] 100% | [6] 93.4% | [7] 110% | [8] 99.7% | [9] 95.9% | [10] 98.9% | [11] 100% | [12] 97.2% | [13] 104% | [14] 94.4% | [15] 87.9% | [16] 102% | [17] 107% | [18] 110% | [19] 100%

CNC(=S)N/N=C/CSC/C=N/NC(=S)NC
active: [10] 6.29%
inactive: [1] 98.7% | [2] 104% | [3] 71.7% | [4] 103% | [5] 99.6% | [6] 98.7% | [7] 110% | [8] 20.4% | [9] 48.7% | [11] 63.7% | [13] 89.8% | [14] 76.1% | [15] 80.5% | [17] 32.3% | [18] 107% | [19] 97.9%

CCN(CC)CCCC(C)N/C(=C1\C(=O)NC(=O)\C1=C(/NC(C)CCCN(CC)CC)c1cccc(OC)c1)c1cccc(OC)c1 (stereo unspecified)
active: [2] 9.96% | [3] -83.8% | [4] -23.4% | [5] -29% | [8] -28.1% | [9] -10.5% | [10] -25.1% | [11] -35.7% | [12] 5.58% | [13] 1.93% | [14] -23.3% | [16] -18.5% | [17] -11.3% | [19] 2.36%
inactive: [6] 61.4% | [7] 60.2% | [15] 11.8% | [18] 38.4%

COc1ccc(C(=O)c2sc3nc(-c4ccccc4OC)ccc3c2N)cc1OC
inactive: [1] 89.5% | [2] 66.1% | [3] 53.4% | [4] 79.7% | [5] 66.9% | [6] 62.4% | [7] 47.7% | [10] 21.6% | [11] 19.7% | [12] 43.2% | [13] 89.8% | [14] 61.5% | [15] 107% | [16] 57.5% | [17] 68.9% | [18] 55.6% | [19] 33.1%
active: [9] -45%

O=C(/C=C/c1ccc(B(O)O)cc1)/C=C/c1ccc(B(O)O)cc1
inactive: [1] 110% | [2] 57.5% | [4] 99.3% | [5] 86.8% | [7] 71.1% | [8] 25% | [9] 51% | [12] 72.2% | [13] 92.8% | [15] 46.8% | [17] 27.8% | [19] 91.7%
active: [3] -72.3% | [10] 8.8% | [11] -23.5% | [16] -73.3% | [18] 4.54%

CN1CCCCC1CCN1c2ccccc2Sc2ccc(Br)cc21 (stereo unspecified)
active: [10] -32%
inactive: [1] 69.5% | [2] 73.3% | [3] 32.9% | [5] 58.7% | [6] 55.6% | [7] 66.7% | [8] 32.6% | [9] 30.3% | [11] 46% | [12] 62.3% | [13] 85.9% | [14] 59.4% | [15] 69.6% | [16] 35.9% | [17] 77.9% | [18] 81% | [19] 73.2%

COc1cccc(NC(=O)c2sc3nc4c(cc3c2N)CN(Cc2ccccc2)CC4)c1
inactive: [1] 66.8% | [2] 74% | [3] 42.9% | [4] 79.7% | [5] 54% | [7] 42.8% | [8] 60.9% | [9] 65.1% | [10] 28.8% | [11] 72.7% | [12] 47% | [13] 85.3% | [14] 20.5% | [15] 36.9% | [16] 44.2% | [17] 36.4% | [18] 20.8% | [19] 63.2%

N=S(=O)(NC(=O)c1ccc(Cl)cc1Cl)c1ccc(Br)s1 (stereo unspecified)
inactive: [1] 116% | [2] 94.4% | [3] 79.4% | [4] 98.4% | [5] 95.6% | [7] 61.2% | [8] 87.2% | [9] 98.5% | [10] 75% | [11] 86.5% | [12] 90.9% | [13] 119% | [15] 96.4% | [17] 105% | [18] 87.3% | [19] 91.3%
active: [16] -1.49%

Cn1cc(-c2csc(-c3cn(C)c4ncccc34)n2)c2ccccc21
active: [7] -0.625% | [10] 9.51% | [17] -4.76%
inactive: [2] 56.4% | [3] 51.2% | [4] 50.3% | [5] 57.4% | [6] 35.1% | [8] 10.1% | [9] 14.6% | [11] 22.4% | [12] 30.2% | [13] 64.6% | [14] 71.6% | [15] 36.6% | [16] 42.8% | [18] 46% | [19] 22.8%

NC1=CSC2=N/C(=C\c3ccc(Cl)cc3)C(=O)N12
inactive: [2] 76.8% | [3] 58.2% | [4] 72.8% | [5] 88.3% | [6] 38.8% | [7] 65.6% | [11] 39.9% | [12] 72.3% | [13] 105% | [14] 84.1% | [15] 89.3% | [16] 79.2% | [17] 71.6% | [18] 101% | [19] 76.1%
active: [8] -13.5% | [9] 8.12% | [10] -2.29%

Cc1csc2ccc(Cl)cc12
inactive: [1] 99.7% | [2] 93.1% | [4] 99.4% | [5] 95.5% | [6] 96.9% | [7] 119% | [8] 108% | [9] 112% | [11] 109% | [13] 102% | [14] 98.1% | [15] 96.5% | [16] 104% | [17] 111% | [18] 104% | [19] 103%
